# In a collection of fitness landscapes (doi:10.1016/j.celrep.2020.107928):
# In all, about 81,000 sequences were measured (“one-hybrid fitness for binding parS DNA”: median about -0.17, highest 2% from about 0.51 on). Only a selection was taken, and the highest values are over-represented in it overall.
# B1: Caulobacter ParB omega fusion; a variant is named by its letters at X, in order, B8GW30 (parent)
# chain: MESVVVGEPGMSEGRRGLGRGLSALLGEVDAAPAQAPGEQLGGSREAPIEILQRNPDQPRRTFREEDLEDLSNSIREKGVLQPILVRPSPDTAGEYQIVAGERAWRAAQRAGLKTVPIMVRELDDLAVLEIGIIENVQRADLNVLEEALSYKVLMEKFERTQENIAQTIGKSXSHVANXMRLLXLPDEVQSYLVSGELTAXHARAIAAAADPVALAKQIIEGGLSVRETEALARKAPNLSAGKSKGGRPPRVKDTDTQALESDLSSVLGLDVSIDHRGSTGTLTITYATLEQLDDLCNRLTRGI
# Variants of: B1
# Assay: one-hybrid fitness for binding parS DNA (scaled: cognate 1, non-cognate 0); higher = stronger binding
# Details: with parS DNA site
# Outline: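 Fitness here means the log change in variant-to-wild-type read ratio between plasmids sequenced before and after selection. That scale was set so cognate equals 1 and non-cognate equals 0. The selection was a bacterial one-hybrid screen of Caulobacter ParB libraries, four specificity codons randomised, in E. coli USO carrying a HIS3 reporter with the site 19 bp from the promoter, grown 48 hours at 37°C on M9-minus-histidine with 0.1 mM IPTG and 5 mM 3-AT.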
row,Variant,one-hybrid fitness for binding parS DNA
1,WRGT,≤ 0.2
2,LTAS,≤ 0.2
3,HNMS,≤ 0.2
4,RRQN,0.614
5,RRQH,≤ 0.2
6,RRQM,0.324
7,RRQP,≤ 0.2
8,RRQD,≤ 0.2
9,RRQS,0.649
10,DHPT,≤ 0.2
11,RGVM,≤ 0.2
12,LQKG,≤ 0.2
13,QYAK,≤ 0.2
14,TQYT,≤ 0.2
15,RLFM,0.369
16,RLAG,1.01
17,RLFG,0.991
18,RLAN,0.442
19,RLFK,≤ 0.2
20,RLAD,≤ 0.2
21,AIYN,≤ 0.2

row,Variant,one-hybrid fitness for binding parS DNA
1,WEYM,≤ 0.2
2,NPSH,≤ 0.2
3,VRSD,≤ 0.2
4,RAIV,≤ 0.2
5,RPEN,≤ 0.2
6,CYEL,≤ 0.2
7,HDFT,≤ 0.2
8,NCIT,≤ 0.2
9,RYCS,0.958
10,RYID,≤ 0.2
11,RYIP,≤ 0.2
12,RYCH,0.223
13,RYQH,≤ 0.2
14,RYCP,≤ 0.2
15,RYIS,0.939
16,RYYD,≤ 0.2
17,RYQD,≤ 0.2
18,RYYP,≤ 0.2
19,RYYS,0.978
20,RYQS,0.912
21,LVWD,≤ 0.2

row,Variant,one-hybrid fitness for binding parS DNA
1,NPHT,≤ 0.2
2,PSHS,≤ 0.2
3,DITP,≤ 0.2
4,NQLR,≤ 0.2
5,PVNW,≤ 0.2
6,YEPV,≤ 0.2
7,CIDV,≤ 0.2
8,MSHI,≤ 0.2
9,RYHN,0.421
10,RYSN,0.384
11,RYRS,0.824
12,RYSS,0.911
13,RYGS,0.901
14,RYRN,0.375
15,RYHS,0.921
16,RYHD,≤ 0.2
17,RYGD,≤ 0.2
18,RYSH,≤ 0.2
19,RYRD,≤ 0.2
20,RYGN,0.408
21,PQCT,≤ 0.2

row,Variant,one-hybrid fitness for binding parS DNA
1,AYIG,≤ 0.2
2,HGTM,≤ 0.2
3,RYRV,≤ 0.2
4,SHLR,≤ 0.2
5,VPHG,≤ 0.2
6,KAVS,≤ 0.2
7,RYPC,0.477
8,RYLS,0.986
9,RYPP,≤ 0.2
10,RYWS,0.99
11,RYLH,≤ 0.2
12,RYWH,≤ 0.2
13,RYPS,0.635
14,RYWN,0.422
15,RYPD,≤ 0.2
16,RYIC,0.757
17,RYIY,0.352
18,RYLD,0.206
19,PNPL,≤ 0.2
20,SDTR,≤ 0.2
21,MCER,≤ 0.2
